Bioassay records: PubChem, Broad Institute
A selection: hits, their analogues and other compounds. The true share with any hit is near 3.2%.
PGC1a acetyl inh – inhibitors of PGC1a acetylation signal, primary screen, cell-based, U2OS, AlphaScreen, inhibitor mode. AlphaScreen anti-acetyl-lysine; with virally co-expressed GCN5 acetyltransferase. inhibition, % at 15.6 µM. 0.17% of 350,000 active. AID 651687, 2012;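 active = every replicate shows inhibition of at least 40%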;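 note: 0% = neutral control wells and 100% = positive control wells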
INS-1E GSIS act – GLuc luminescence reporter in INS-1E cells, primary screen for activators of glucose-dependent secretion of insulin. AID 743287, 2014. INS-1E GLuc reporter insulin secretion, 2-3 h. activation, % at 16.6 µM. 0.61% of 370,000 active;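 active = lowest replicate activation of at least 40%, so every replicate reaches that level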;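 note: 0% = median of neutral control wells and 100% = median of IBMX positive control wells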
ERAP1 HTS inh – human ERAP1 aminopeptidase inhibitors, primary screen, biochemical, single point, plate reader; Endoplasmic reticulum aminopeptidase 1 (Homo sapiens), Q9NZ08; recombinant ERAP1, Leu-AMC fluorescence, 60 min; inhibition, % at 10.7 µM; 0.15% of 340,000 active; AID 652197, 2013;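 active = mean replicate inhibition of at least 30%, or all replicates individually reaching that 30% level; inactive = mean below 30% and not every replicate reaching it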;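 note: 0% = neutral control wells and 100% = L-leucinethiol positive control wells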
Target sequence (Q9NZ08 whole entry, looked up): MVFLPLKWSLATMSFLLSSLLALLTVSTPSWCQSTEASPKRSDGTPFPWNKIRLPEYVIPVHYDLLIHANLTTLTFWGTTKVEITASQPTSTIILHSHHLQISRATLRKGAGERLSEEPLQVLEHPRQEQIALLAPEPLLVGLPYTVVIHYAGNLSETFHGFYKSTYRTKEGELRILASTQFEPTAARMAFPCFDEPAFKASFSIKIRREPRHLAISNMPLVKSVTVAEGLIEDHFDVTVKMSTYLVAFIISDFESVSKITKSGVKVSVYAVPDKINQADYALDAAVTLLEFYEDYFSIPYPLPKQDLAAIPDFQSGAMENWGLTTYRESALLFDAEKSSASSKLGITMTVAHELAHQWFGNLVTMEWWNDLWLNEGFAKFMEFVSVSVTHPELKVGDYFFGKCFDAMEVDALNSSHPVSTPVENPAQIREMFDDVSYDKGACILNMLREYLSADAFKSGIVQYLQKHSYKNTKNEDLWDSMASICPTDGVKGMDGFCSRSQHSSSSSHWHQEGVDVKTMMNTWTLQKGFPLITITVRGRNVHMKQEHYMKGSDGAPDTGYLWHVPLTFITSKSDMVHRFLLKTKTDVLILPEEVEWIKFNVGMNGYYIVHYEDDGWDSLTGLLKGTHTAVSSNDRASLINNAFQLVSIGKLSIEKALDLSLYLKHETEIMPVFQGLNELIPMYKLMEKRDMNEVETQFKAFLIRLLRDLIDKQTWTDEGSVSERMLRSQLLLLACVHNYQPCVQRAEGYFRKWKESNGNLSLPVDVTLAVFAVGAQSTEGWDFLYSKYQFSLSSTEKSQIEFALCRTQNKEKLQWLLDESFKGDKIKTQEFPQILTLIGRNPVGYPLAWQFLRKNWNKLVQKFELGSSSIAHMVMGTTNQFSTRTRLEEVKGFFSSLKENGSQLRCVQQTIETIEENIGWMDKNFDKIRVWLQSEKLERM
CaV13 FRET inh – Disruptors of the CACNA1D IQ motif to Ca2+-dependent inactivation inhibitor domain association, primary screening, Förster resonance energy transfer in intact living …. inhibition, % at 12.3 µM. AID 743397. HEK cells, CFP/YFP FRET ICDI-IQ, plate reader, 10 min; percent FRET-ratio fall versus neutral wells. 0.098% of 340,000 active;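 active = mean replicate inhibition of at least 30% and at least 1% of replicates passing that level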;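 note: 0% = median of the neutral control wells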
Ecoli rRNA inh – reduced GFP signal of wild-type E. coli, primary screen, bacterial rRNA inhibitor project, GFP/RFP fluorescence, OD600, single point | E. coli WT GFP vs humanized-ribosome RFP mutants, 24 h; stronger effect = lower value; DMSO median 0, no signal -100 | GFP signal change (wild-type ribosome), % (no concentration beside the values) | 1.6% of 350,000 active | AID 720706, 2013;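 active = significant combined selectivity score with lowered wild-type GFP, culture density cut under 30%, mutant RFP and density less affected; inactive = any of these conditions unmet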
DENV2 CPE rescue – inhibitors of DENV2 cytopathic effect, primary screen, cell-based, plate reader, single concentration. DENV2-infected cells, cytopathic effect rescue. CPE inhibition, % at 9.99 µM. 1.7% of 350,000 active; in the data active = CPE inhibition above about 20%, passing the limit was not always enough; tested in BHK-21 cells;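 note: 0% = median of neutral control wells and 100% = median of positive control wells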
* hit, by the source's call.

`CC(C)[C@H](NC(N)=O)C(=O)NNC(=O)COc1cccc(C(F)(F)F)c1` gave PGC1a acetyl inh 5, INS-1E GSIS act 10, ERAP1 HTS inh 54*, CaV13 FRET inh -4, Ecoli rRNA inh 9 and DENV2 CPE rescue 1.
`O=C(Nc1ccccc1F)N1CC(=O)N2[C@H](CO)[C@H](c3ccc(C#Cc4ccc(F)cc4)cc3)[C@@H]2C1` gave PGC1a acetyl inh 4, INS-1E GSIS act 11, ERAP1 HTS inh 0, Ecoli rRNA inh -6 and DENV2 CPE rescue 27*.
Screening O=C(C1CCCC1)N1CC[C@@H]2[C@H]1c1cc(Br)ccc1N[C@@H]2CO returned PGC1a acetyl inh 12, INS-1E GSIS act 34, Ecoli rRNA inh -5 and DENV2 CPE rescue -7.
`C[C@@H]1CCCCO[C@@H](CN(C)Cc2ccc(Cl)c(Cl)c2)[C@H](C)CN([C@@H](C)CO)C(=O)c2cc(NC(=O)Nc3ccccc3)ccc2O1` gave PGC1a acetyl inh -46, INS-1E GSIS act -16, ERAP1 HTS inh 0, Ecoli rRNA inh 1 and DENV2 CPE rescue 32*.
C[C@@H]1CN([C@@H](C)CO)S(=O)(=O)c2ccc(C3=CCCCC3)cc2O[C@@H]1CN(C)S(=O)(=O)c1ccc(F)cc1 was read as PGC1a acetyl inh -3, INS-1E GSIS act 1, ERAP1 HTS inh 0, Ecoli rRNA inh 0 and DENV2 CPE rescue -5.
Screening COc1ccc(CNC(=O)C[C@@H]2CC[C@H]3[C@H](COc4ccc(NC(=O)C(C)C)cc4C(=O)N3C)O2)cc1 returned PGC1a acetyl inh -1, INS-1E GSIS act -5, ERAP1 HTS inh 1, Ecoli rRNA inh 3 and DENV2 CPE rescue -4.
Screening COc1ccc(OC)c(NC(=O)COC(=O)c2c3c(nc4ccccc24)CCCC3)c1 returned PGC1a acetyl inh -26, INS-1E GSIS act 5, ERAP1 HTS inh 6, CaV13 FRET inh -8, Ecoli rRNA inh -28* and DENV2 CPE rescue 0.
`C[C@@H]1CCCCO[C@H](CN(C)C(=O)NC2CCCCC2)[C@H](C)CN([C@H](C)CO)C(=O)c2cc(NC(=O)c3ccccc3)ccc2O1` gave PGC1a acetyl inh -4, INS-1E GSIS act -38, Ecoli rRNA inh -8 and DENV2 CPE rescue 1.
`O=C(O)c1ccccc1C(=O)N1CCN(Cc2ccc3c(c2)OCO3)CC1` gave PGC1a acetyl inh 6, INS-1E GSIS act 6, ERAP1 HTS inh 1, CaV13 FRET inh -17, Ecoli rRNA inh 6 and DENV2 CPE rescue 0.
`CC1(C)CC(=O)C(C=NC2CCCCC2)=C(O)C1` gave PGC1a acetyl inh -14, INS-1E GSIS act -2 and CaV13 FRET inh 0.
For O=C(C[C@@H]1C=C[C@H](NC(=O)c2ccncc2)[C@@H](CO)O1)NCc1ccncn1 the results were PGC1a acetyl inh -5, INS-1E GSIS act -3, ERAP1 HTS inh 1, Ecoli rRNA inh 1 and DENV2 CPE rescue -2.
For O=Cc1ccc(-c2ccccc2C(=O)O)o1 the results were PGC1a acetyl inh 1, INS-1E GSIS act -9, ERAP1 HTS inh 2, CaV13 FRET inh -4, Ecoli rRNA inh 7 and DENV2 CPE rescue 0.
C[C@@H]1CN([C@@H](C)CO)C(=O)Cc2cc(NC(=O)CCN3CCOCC3)ccc2O[C@H]1CN(C)Cc1ccccc1 was read as INS-1E GSIS act 22, ERAP1 HTS inh 1, Ecoli rRNA inh 2 and DENV2 CPE rescue -4.
For C[C@@H]1CN([C@H](C)CO)C(=O)Cc2cc(NC(=O)Nc3ccccc3)ccc2O[C@H]1CN(C)S(=O)(=O)c1cccs1 the results were PGC1a acetyl inh 2, INS-1E GSIS act 13, ERAP1 HTS inh -2, Ecoli rRNA inh -1 and DENV2 CPE rescue 18.
N=c1c2c3c(sc2ncn1Cc1ccccc1)CCCC3 was read as PGC1a acetyl inh 17, INS-1E GSIS act 9 and CaV13 FRET inh -17.
Screening CN(C)c1cc(Nc2ccc(O)cc2)c([N+](=O)[O-])c2nonc12 returned PGC1a acetyl inh 1, INS-1E GSIS act 36, CaV13 FRET inh -16 and Ecoli rRNA inh 9.
`C[C@H](CO)N1C[C@H](C)[C@H](CN(C)Cc2ccccc2C(F)(F)F)OCc2cn(nn2)CCCC1=O` gave PGC1a acetyl inh 3, INS-1E GSIS act 4, ERAP1 HTS inh -1, Ecoli rRNA inh -2 and DENV2 CPE rescue 2.
`CO[C@@H]1CN(C)C(=O)c2ccc(NS(=O)(=O)c3cccc(F)c3)cc2OC[C@@H](C)N(C(=O)Cc2cccnc2)C[C@H]1C` gave PGC1a acetyl inh 3, INS-1E GSIS act 5, ERAP1 HTS inh -2, Ecoli rRNA inh 0 and DENV2 CPE rescue 82*.
For C[C@@H]1CN([C@H](C)CO)C(=O)Cc2cc(NC(=O)CCN3CCOCC3)ccc2O[C@@H]1CN(C)Cc1ccc(-c2ccccc2)cc1 the results were PGC1a acetyl inh 6, INS-1E GSIS act -1, ERAP1 HTS inh -5, Ecoli rRNA inh 1 and DENV2 CPE rescue 2.
For O=C(c1ccccc1)N1CC[C@@H]2[C@H](CO)Nc3ccc(C#Cc4cccc(F)c4)cc3[C@@H]21 the results were PGC1a acetyl inh 2, INS-1E GSIS act 8, Ecoli rRNA inh -6 and DENV2 CPE rescue 116*.
`C[C@H]1CN([C@@H](C)CO)S(=O)(=O)c2ccc(-c3ccncc3)cc2O[C@@H]1CN(C)Cc1cccnc1` gave PGC1a acetyl inh 4, INS-1E GSIS act -14, ERAP1 HTS inh 0, Ecoli rRNA inh -10 and DENV2 CPE rescue -5.
O=C(O)c1cccc(NN=C2c3ccccc3-c3ccccc32)c1 was read as PGC1a acetyl inh -9, INS-1E GSIS act 9, ERAP1 HTS inh 3, CaV13 FRET inh -7, Ecoli rRNA inh -53* and DENV2 CPE rescue 3.
CCOC(=O)c1ccc(NC(=S)N2CCSC2c2c(F)cc(F)cc2F)cc1 (stereo unspecified) was read as INS-1E GSIS act -12, ERAP1 HTS inh 2, CaV13 FRET inh -3, Ecoli rRNA inh -28* and DENV2 CPE rescue -3.
Screening COc1cc2c(cc1OC)C[N+](C)(C)CC2 returned PGC1a acetyl inh 4, INS-1E GSIS act -6, ERAP1 HTS inh 65* and DENV2 CPE rescue 8.
Screening Cc1ccc(NC(=O)CN(C)C(=O)c2ccc(NS(=O)(=O)c3ccc4[nH]c(=O)[nH]c4c3)cc2)cc1 returned PGC1a acetyl inh 26, INS-1E GSIS act -1, ERAP1 HTS inh 0, CaV13 FRET inh -2, Ecoli rRNA inh 6 and DENV2 CPE rescue -1.
`O=C(COC(=O)CNC(=O)c1ccc(Cl)cc1)Nc1ncc(C(F)(F)F)cc1Cl` gave INS-1E GSIS act -10, ERAP1 HTS inh 1, CaV13 FRET inh -5, Ecoli rRNA inh 4 and DENV2 CPE rescue 76*.
